High-throughput results deposited in PubChem by National Center for Advancing Translational Sciences (NCATS).
Rows were chosen to be rich in hits. Some 9.9% of all compounds tested hit in one or more screens of this group.
KB-V1 cytotox = qHTS assay for MDR1-selective chemotherapeutics: Primary screen using the drug-selected MDR subline cells KB-V1 | KB-V1 MDR cells viability, CellTiter-Glo, 72 h | Potency, µM (titrated, usually from 46.1 µM), usual class: cytotoxic | 3.4% of 400,000 active | AID 1347076, 2019; note: potency is the fitted concentration of half-maximal effect; % is set by controls: 0 for no effect and ±100 for the full control effect; nearly all actives have a fitted effect of over 60% in size
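KB-V1, DMEM (no phenol red) + 10% FBS; cpd pin-transferred, titration series; 72 h, 37 degrees C; CellTiter-Glo, luminescence. Data normalized, curve-fit.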
KB-3-1 tox = qHTS assay for MDR1-selective chemotherapeutics: Primary screen using the parental adenocarcinoma cell KB-3-1; KB-3-1 viability, CellTiter-Glo ATP luminescence, 72 h; Potency, µM (highest dose often 46.1 µM), hits mostly cytotoxic; 1.4% of 400,000 active; AID 1347075, 2019; note: potency is the fitted concentration of half-maximal effect; % is set by controls: 0 for no effect and ±100 for the full control effect; nearly all actives have a fitted effect of over 60% in size
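Screening of KB-3-1 cells (DMEM, 10% FBS, phenol-red free) ran from lowest to highest compound concentration; after 72 h at 37 °C viability was read luminescently and curves fitted.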
MCF10A rerep = A quantitative high throughput screen for small molecules that induce DNA re-replication in MCF 10a normal breast cells; MCF 10A DNA re-replication, Hoechst nuclear intensity, 48 h; Potency, µM (series often up to 46.1 µM), for the others: at the top dose activity, positive = re-replication, actives largely listed as activators; 2.9% of 350,000 active; note: potency is the fitted concentration of half-maximal effect; % of control where 0% means no effect; nearly all actives have a fitted effect of over 50% in size
SW480 rereplic = A quantitative high throughput screen for small molecules that induce DNA re-replication in SW480 colon adenocarcinoma cells. SW480 DNA re-replication, Hoechst DNA content imaging, 48 h. 1.8% of 340,000 active. Potency, µM (series often up to 46.1 µM), for inactives: at the highest dose re-replication activation, usual class: activators; note: potency is the fitted concentration of half-maximal effect; % of control where 0% means no effect; nearly all actives have a fitted effect of over 55% in size
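250 cells/well; 23 nL cpd via pin tool; 48 hr, 37 C, 5% CO2; Hoechst 40 min; imager read of total nuclear intensity, ex 405/em 500-530 nm.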
IL-1B inflam inh = qHTS for Inhibitors of Inflammasome Signaling: IL-1-beta AlphaLISA Primary Screen | THP-1 LPS/ATP IL-1B secretion, AlphaLISA, 16 h; hits give low values | activity change, % at 57.5 µM | 4.7% of 360,000 active | AID 743279, 2014; in the data active = activity change below about -50%; inconclusive = mostly about -30% to -49%; note: % is set by controls: 0 for no effect and ±100 for the full control effect
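THP-1 cells pretreated 1 hr with compounds (up to 57.5 uM final), then stimulated with LPS (250 ng/mL final) plus ATP (1.25 mM final); secreted IL-1B measured by AlphaLISA after 16 hr, decreased signal indicating inhibition.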
An asterisk follows results filed as active; i = inactive; ? = inconclusive; · = no result given; [ ] = remark or other dose. Unless noted, calls come from the whole dose curve; as a rule, active = well fitted curve in the direction sought with a large enough effect; inconclusive = small, poorly fitted or top-dose-only effect, or another doubt; inactive = no such curve, though single readings can be large; an effect the other way counts as inactive or inconclusive.

SMILES | KB-V1 cytotox | KB-3-1 tox | MCF10A rerep | SW480 rereplic | IL-1B inflam inh
C=CCN=C1N[C@@H](c2cccc(C(F)(F)F)c2)C(C(=O)OC)=C(C)N1CC | i | i | 3.9% | -2.0% | -24.5
Cc1nnc(SCC(=O)NC(=O)Nc2ccc3c(c2)OCCO3)n1N | i | i | -9.6% | -0.7% | 25.3
CN1CCc2c(n(CC(O)CN3CCN(CCO)CC3)c3ccccc23)C1=O (stereo unspecified) | i | i | -6.1% | -21.8% | 21.3
CCN=c1scc(C)n1/N=C/c1cc(Br)c(O)c(Br)c1 | ? | ? | 20.6µM* | -3.2% | -9.6
CCOc1cc(CNC2CCCC2)ccc1OCc1ccccc1Cl | 20.6µM* | ? | ? | 117.5% | -88.5*
CCn1c(=O)n(CC)c2cc(S(=O)(=O)N3CCc4ccccc43)ccc21 | 2.31µM* | ? | 2.3% | -4.9% | -8.9
O=C(CN1C(=O)NC2(CCCc3ccccc32)C1=O)NCc1ccc(Cl)cc1Cl (stereo unspecified) | i | i | 0.1% | -5.0% | -7.5
CCOc1ccc(NC(=O)CCC(=O)NNC(=O)COc2ccccc2C)cc1 | i | i | 1.3% | 2.9% | -2.6
CC(C)(c1ccccc1)c1ccc(OCCN2CCOCC2)cc1 | i | i | ? | -6.5% | 40.1
Cc1ccc(C(=O)Cc2ccccc2)cc1 | i | i | 3.9% | -4.7% | -14.0
Cc1cc(C)c(C#N)c(SCC(=O)c2ccc(Cl)cc2Cl)n1 | i | i | 2.4% | 84.9% | -93.5*
CCOC(=O)c1cccc(NC(=O)CNS(=O)(=O)c2cccs2)c1 | 23.1µM* | i | -0.9% | -2.1% | 9.6
COc1ccc(CN(CCC#N)CCC2(c3ccccc3)CC(C)N(C)CC2C)cc1OC (stereo unspecified) | i | i | ? | 13.0% | -19.8
Cc1nc2sc(C(=O)NCc3ccc(Cl)cc3)c(NC(=O)c3ccccc3)c2c(C)c1C | i | i | · | · | ·
COc1ccc(CN2CCC(CO)(CCOc3ccccc3)CC2)c(OC)c1C | i | i | 13.5% | -3.8% | -104.3*
C#CCOCCOCCOCCNc1nc(N2CCN(C(=O)CCCCCCCCCCNC(=O)Cn3cc(C[C@@H](C)O)nn3)CC2)nc(N2CCN(C(=O)CCCCCCCCCCNC(=O)[C@H](CCCCN)n3cc(C[C@@H](C)CC)nn3)CC2)n1 | i | ? | ? | -0.1% | -76.9*
O=C(Nc1ccc(Cl)cc1)Nc1ccc(N2CCCC2)c(S(=O)(=O)Nc2ccccc2Cl)c1 | ? | ? | ? | ? | -52.2*
N#Cc1cccc(C#N)c1Oc1ccc(S(=O)(=O)Nc2ccc(Cl)cc2)cc1 | i | i | ? | -21.2% | -29.9
N#C/C(=C\c1cccn1-c1ccccc1)C(=O)NC1CCCCC1 | 4.61µM* | 5.8µM* | 0.5% | ? | 1.3
COc1cc(CNCc2cccs2)ccc1OCc1ccccc1 | i | i | -10.0% | 7.1% | -22.4
OC[C@@H]1CN(Cc2ccc(Cl)cc2)C[C@H](n2cnc3c(NC4CC4)ncnc32)O1 | i | i | · | · | 11.4
CC(C)n1cnc2c(Nc3cccc(Cl)c3)nc(NCCCO)nc21 | i | i | 18.8% | ? | -95.0*
CCC1CCCCN1Cc1nc2c(c(=O)n(C)c(=O)n2C)n1Cc1c(F)cccc1Cl (stereo unspecified) | i | i | · | · | ·
O=C(C1=NNCC1c1ccccc1)C1OC1c1ccccc1 (stereo unspecified) | i | i | ? | -37.8% | -89.4*
Cc1ccc(-c2nc(C(=O)NCCCN3CCOCC3)cc3c2[nH]c2ccccc23)cc1 | ? | i | ? | ? | -52.0*
SMILES | KB-V1 cytotox | KB-3-1 tox | MCF10A rerep | SW480 rereplic | IL-1B inflam inh
COC(=O)c1ccc(C(=O)OC)c(NC(=O)N2c3ccccc3Sc3ccccc32)c1 | i | i | -2.5% | 8.0% | 34.8
O=C(NC1CCN(Cc2ccccc2)CC1)c1ccc2c(c1)[nH]c(=O)n2Cc1ccc(F)cc1 | i | ? | 28.8% | ? | -76.9*
Cc1ccc(S(=O)(=O)NCCC(=O)Nc2ccncc2)cc1C | i | i | 11.6% | 0.651µM* | -0.7
CCCS(=O)(=O)c1c(S(=O)(=O)CCC)c2c(C)cccn2c1C(=O)N/N=C/c1cc(O)cc(O)c1 | i | ? | ? | 6.51µM* | 81.1
Cc1nc2c(-c3ccccc3)c(C)[nH]n2c(=O)c1Cc1ccccc1 | ? | ? | ? | ? | 83.5
COc1ccc(-n2nnc3c(=O)n(CC(=O)N4CCCc5ccccc54)cnc32)cc1 | i | i | 3.0% | -11.4% | -6.1
Cc1cc(C)c2c(CN(C)Cc3ccccc3)cc(=O)oc2c1 | i | i | · | · | 0.8
O=[N+]([O-])c1ccc(SCc2ccncc2)nc1 | i | i | -3.1% | -13.7% | 14.1
CC(CC(=O)N1CCc2ccccc21)n1cccn1 (stereo unspecified) | i | i | -2.0% | 4.7% | 10.7
CC(=O)n1cc([C@H]2C=C(C(=O)NCc3ccccc3)O[C@@H](OCc3ccc(CO)cc3)C2)c2ccccc21 | i | i | 18.4µM* | 15.5% | -53.3*
CC(C)n1cnc2c(NCc3ccc(S(N)(=O)=O)cc3)nc(NCc3ccc(S(N)(=O)=O)cc3)nc21 | i | i | -4.2% | -8.3% | 19.2
O=C1c2ccccc2-c2onc3ccc(NCCCn4ccnc4)c1c23 | ? | i | -4.4% | 0.5% | -97.4*
CN(CC#CC1(O)c2ccccc2-c2ccccc21)Cc1ccccc1 | 8.2µM* | i | -2.8% | -6.0% | 15.0
Cc1cc(C)c(-n2c(SCCS(=O)(=O)c3ccc(F)cc3)n[nH]c2=O)c(C)c1 | i | i | ? | ? | -97.1*
CC1CCN(C2=NC(=O)/C(=C/c3ccccc3F)S2)CC1 | i | i | ? | -2.5% | -99.2*
Cc1cc2nc(-c3ccc(SCc4ccccc4C#N)nc3)[nH]c2cc1C | 20.6µM* | i | 13.0% | ? | ?
O=C(NC1CCC(O)CC1)c1ccc(-c2ccc(Cl)cc2)o1 (stereo unspecified) | i | i | 11.9% | -2.9% | -62.4*
CC[C@]12c3[nH]c4cc(-c5ccco5)ccc4c3CCN1C(=O)[C@@H](CC(=O)NCc1ccco1)C[C@@H]2C(=O)N1CCN(C(=O)c2ccco2)CC1 | i | i | 20.5% | ? | -3.7
CCN(c1ccccc1)S(=O)(=O)c1ccc(C(=O)Nc2c(C)n(C)n(-c3ccccc3)c2=O)cc1 | i | i | -3.0% | 1.0% | 1.6
O=C(Nc1nnc(-c2ccc(F)cc2)o1)C1CCCN1S(=O)(=O)c1cccs1 (stereo unspecified) | ? | i | -0.7% | ? | -76.3*
O=C(NCC1CCN(Cc2ccccc2F)CC1)Nc1ccccc1F | i | i | 0.2% | 18.3% | 0.0
